Source: PubChem BioAssay (Broad Institute)
Shown are actives, neighbours in structure and some others; about 2.5% of the full set was active somewhere.
RAD52 anneal inh: RAD52 (human) annealing inhibition; recombinant RAD52 DNA annealing, FRET fluorescence; inhibition, % at 18.7 µM; 0.46% of 360,000 active; AID 651710;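 active = every replicate showing at least 50% inhibition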
NSD2 inh: inhibitors of human histone methyltransferase NSD2. O96028. NSD2 peptide methylation, AlphaScreen, 120 min. inhibition, % at 12.5 µM. 0.54% of 310,000 active. AID 743445; in the data active = inhibition above about 50%
Ecoli rRNA inh: selective bacterial rRNA inhibition in E. coli. E. coli WT GFP vs humanized-ribosome RFP mutants, fluorescence, 24 h; hits give low values; DMSO median 0, no signal -100. GFP signal change (wild-type ribosome), % (test concentration not listed). 1.6% of 350,000 active. AID 720706;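 active = significant combined selectivity score with lowered wild-type GFP, culture density cut under 30%, mutant RFP and density less affected; inactive = any of these conditions unmet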
MLL AF4-AF9 inh: blocks AF4 peptide binding to human AF9. P42568. AlphaScreen, biotin-AF4 peptide binding to FLAG-AF9. inhibition, % at 10 µM. 0.47% of 350,000 active;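 active = every replicate reaching a set inhibition limit, whatever the replicate mean, cut at about 25% in these data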
Target sequence (P42568 whole entry, looked up): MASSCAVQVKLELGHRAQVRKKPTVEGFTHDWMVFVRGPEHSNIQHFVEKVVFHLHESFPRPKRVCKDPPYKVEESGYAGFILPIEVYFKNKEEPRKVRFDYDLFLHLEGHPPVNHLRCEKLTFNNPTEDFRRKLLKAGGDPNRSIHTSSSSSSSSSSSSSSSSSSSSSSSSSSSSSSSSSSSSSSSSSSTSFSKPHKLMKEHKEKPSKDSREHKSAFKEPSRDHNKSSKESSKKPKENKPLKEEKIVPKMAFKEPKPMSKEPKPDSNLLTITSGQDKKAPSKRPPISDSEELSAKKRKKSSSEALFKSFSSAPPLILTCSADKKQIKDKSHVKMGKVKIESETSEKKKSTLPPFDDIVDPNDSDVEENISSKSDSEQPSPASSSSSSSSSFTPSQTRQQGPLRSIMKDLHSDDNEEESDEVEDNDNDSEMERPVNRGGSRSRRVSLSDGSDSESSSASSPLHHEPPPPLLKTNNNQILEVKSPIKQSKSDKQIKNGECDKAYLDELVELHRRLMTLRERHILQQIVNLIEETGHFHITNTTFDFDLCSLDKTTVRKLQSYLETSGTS
Casp6 inh: blocks human caspase-6 cleavage activity. P55212. purified caspase-6, Z-VEID-R110 cleavage fluorescence. inhibition, % at 12.5 µM. 0.53% of 350,000 active. AID 686996;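 active = mean inhibition across replicates at least about 35%, with every replicate also reaching that limit, limit read from the data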
Numbers stand for hits; – = inactive; · = not tested or not shown.

SMILES	RAD52 anneal inh	NSD2 inh	Ecoli rRNA inh	MLL AF4-AF9 inh	Casp6 inh
Cc1c(CCOC(=O)C23CC4CC(CC(C)(C4)C2)C3)sc[n+]1Cc1ccccc1	·	–	·	·	·
C=CCn1c(-c2ccc(OC)cc2)nc2ccccc21	·	–	·	·	·
Cc1ccc(S(=O)(=O)Nc2ccc3c(c2)C(=O)N(C)[C@@H]2CC[C@H](CC(=O)NCCc4ccncc4)O[C@@H]2CO3)cc1	–	·	–	–	–
CCOC(=O)c1ccccc1-n1c(C)cc(C2N=C(N)Nc3nc4ccccc4n32)c1C (centres undefined)	–	–	–	25	–
CC(=O)N1C[C@@H]2C(c3ccc(Br)cc3)[C@H](C1)N2C(=O)NC(C)C (some centres undefined)	·	·	–	·	·
CCNC(=O)C[C@@H]1CC[C@H](NC(=O)C2CCOCC2)[C@@H](CO)O1	–	·	–	–	–
CCCCCC(=O)NNC(=S)NC(=O)c1cccc([N+](=O)[O-])c1	·	–	·	·	·
CCCCNC(=O)c1ccc2nc(-c3ccco3)c(-c3ccco3)nc2c1	–	·	–	–	71.6
COc1ccc2c3c(n(C)c2c1)[C@@H](CO)N(Cc1ccc(F)cc1)CC31CN(CC2CCOCC2)C1	·	·	–	–	·
C[C@@H]1CN([C@@H](C)CO)C(=O)c2cc(NC(=O)Nc3cccc4ccccc34)ccc2O[C@@H](C)CCCCO[C@@H]1CN(C)C(=O)CCCN(C)C	–	·	–	–	–
COc1ccccc1S(=O)(=O)N[C@@H]1C=C[C@@H](CC(=O)N2CCOCC2)O[C@H]1CO	–	·	–	–	53
CCN(CC)S(=O)(=O)c1cccc(NC(=O)COc2ccc(F)cc2Br)c1	–	–	-27.0	–	–
C[C@@H]1CCCCO[C@@H](CN(C)C(=O)Cc2ccccc2)[C@@H](C)CN([C@@H](C)CO)C(=O)c2cc(NS(=O)(=O)c3ccccc3)ccc2O1	–	·	–	–	–
COc1ccc(NC(=O)Nc2cccc3c2O[C@H](CN(C)S(=O)(=O)c2ccc(C)cc2)[C@@H](C)CN([C@H](C)CO)C3=O)cc1	–	·	–	–	–
O=C(C[C@H]1CC[C@H]2[C@@H](COC[C@H](O)CN2C(=O)Nc2ccc(F)cc2)O1)NC1Cc2ccccc2C1	–	·	–	–	–
Cc1[nH]n(-c2ccccc2)c(=O)c1N=Nc1cccc(C(=O)O)c1	–	–	-27	–	–
COc1ccc(NC(=O)N(C)C[C@H]2OCCCC[C@@H](C)Oc3ccc(NS(=O)(=O)c4ccccc4)cc3C(=O)N([C@H](C)CO)C[C@@H]2C)cc1	99	·	–	–	–
Cc1cc(N2CCCCC2)ccc1[N+](=O)[O-]	–	–	-42.8	–	–
C[C@@H]1CN([C@@H](C)CO)C(=O)c2cc(NC(=O)Nc3ccc4c(c3)OCO4)ccc2O[C@@H](C)CCCCO[C@@H]1CN(C)Cc1ccc2c(c1)OCO2	–	·	–	–	–
O=[N+]([O-])c1ccc(N2CCCC2)cc1N1CCCC1	·	53.4	·	·	·
COc1cc2c(cc1OC)C(c1ccc3c(c1)Cc1ccccc1-3)OC(=O)C2 (centres undefined)	–	–	-23	–	–
CC(=O)Nc1cccc(-c2csc(NCc3ccccc3)n2)c1	–	–	-30	–	–
O=C(/C=C/c1ccccc1Cl)Nc1cccc(S(=O)(=O)NC2=NCCCCC2)c1	·	–	·	·	·
COc1ccc2c(c1)CC/C(=C/c1cc(OC)c(OC)c(OC)c1)C2=O	–	–	-20	–	–
CCOC(=O)c1cnc2c(cnn2C)c1NCc1ccc(OC)cc1	–	·	-19	–	–
SMILES	RAD52 anneal inh	NSD2 inh	Ecoli rRNA inh	MLL AF4-AF9 inh	Casp6 inh
O=C(C[C@@H]1CC[C@@H]2[C@H](COC[C@@H](O)CN2C(=O)C2CC2)O1)NCc1ccncc1	–	·	–	–	–
CCC(=O)N1C[C@@H](C)[C@H](OC)CN(C)C(=O)c2ccc(NC(=O)c3ccc(OC)cc3)cc2OC[C@H]1C	–	·	–	–	–
C#CCOCCOCCOCCNc1nc(N2CCN(C(=O)[C@H](CCCCN)n3cc([C@@H](N)CO)nn3)CC2)nc(N2CCN(C(=O)[C@H](CCCCN)n3cc([C@@H](N)CC(C)C)nn3)CC2)n1	–	·	–	28.6	–
COc1ccc(NC(=O)N(C)C[C@H]2OCCCC[C@@H](C)Oc3ccc(NS(=O)(=O)c4cn(C)cn4)cc3C(=O)N([C@H](C)CO)C[C@@H]2C)cc1	–	·	–	–	60
COc1ccc(-c2csc(NC(=O)CN3C(=O)NC4(CCCC4)C3=O)n2)cc1	–	–	–	–	–
CO[C@H]1CN(C)C(=O)c2cc(NC(=O)C3CC3)ccc2OC[C@@H](C)N(Cc2nccs2)C[C@@H]1C	–	·	–	–	–
Cc1cccc(S(=O)(=O)N2[C@@H]3CNC[C@H]2C3c2ccc(-c3ccccc3C)cc2)c1 (some centres undefined)	–	·	–	–	–
Cc1ccc(S(=O)(=O)N[C@@H]2CC[C@@H](CC(=O)NC3CCCCC3)O[C@@H]2CO)cc1	–	·	–	–	–
CCn1c(=N)n(CC(=O)C(C)(C)C)c2ccccc21	–	–	-22.6	–	–
COc1ccc(CCNC(=O)c2cc3c(=O)n4ccccc4nc3n(C3CCCCC3)c2=N)cc1OC	–	–	-20	–	–
COc1cc(C)ccc1OCc1cc(C(=O)N2CCC(c3ccc(F)cc3)C2)no1 (centres undefined)	–	–	-14	–	–
COc1ccc(CN(C)C[C@@H]2Oc3ccc(NC(=O)Nc4ccc(OC)cc4)cc3C(=O)N([C@H](C)CO)C[C@@H]2C)cc1	–	·	–	–	–
CCOC(=O)c1c(NC(=O)c2c(Br)cnn2C)c(C#N)nn1-c1ccccc1	–	–	-29.3	–	·
N#C[C@H]1[C@@H](c2ccccc2-c2ccccc2)[C@@H](CO)N1c1ncc(-c2ccccc2)s1	–	·	–	–	–
CN(CCc1ccccc1)C(=O)c1ccc(NC(=O)Cc2ccc(NC(=O)C3CCN(C(=O)c4ccccc4)CC3)cc2)cc1	–	·	–	31	–
COc1cc2cccc(OC)c(=O)c2c(OC)c1OC	–	·	·	–	–
COc1cccc(N2C(=O)C3C(C2=O)C3(c2ccccc2)c2ccccc2)c1 (centres undefined)	–	–	-33	–	–
O=C(O)CCN1C(=O)/C(=C\c2cccc(OCC(=O)Nc3ccc(Cl)cc3)c2)SC1=S	–	–	-30	–	–
O=C(NC(=C(Cl)Cl)S(=O)(=O)c1ccc(Cl)cc1)c1ccccc1	–	–	–	–	39
COc1ccc(CN2[C@H](CO)[C@H]3c4ccccc4N(C(=O)c4ccccc4)C[C@H]32)cc1	–	·	–	–	–
CC(C)Cn1c(=O)c(C(=O)Nc2ccncc2)c(O)c2ccccc21	–	·	-26.1	–	–
O=C1C=CC(=O)N1Cc1ccccc1	–	·	–	48	–
CNC[C@@H]1Oc2ccc(N)cc2CC(=O)N(C)C[C@H]1C	·	·	–	·	·
COc1ccc(NS(=O)(=O)c2ccc(C)c(NC(=O)CN3C(=O)NC4(CCCC4)C3=O)c2)cc1	–	–	–	41	–
CCC(=O)N1CCC2(CC1)CN(C(=O)c1ccccn1)[C@H](CO)c1c2c2ccc(OC)cc2n1C	·	·	–	–	·
COc1ccc(S(=O)(=O)Nc2ccc3c(c2)C(=O)N([C@H](C)CO)C[C@H](C)[C@@H](CN(C)C(=O)Nc2ccc4c(c2)OCO4)OCCCC[C@H](C)O3)cc1	–	·	–	–	–
CO[C@@H]1CN(C)C(=O)c2ccc(NC(=O)c3nc4ccccc4s3)cc2OC[C@H](C)N(Cc2ccncc2)C[C@@H]1C	–	·	–	–	–
